# Most compounds without a hit are left out; they make up all but 4.8% or so of the library.
# ssDAF-12 act: S. stercoralis DAF-12 nuclear receptor activators, primary screen, cell-based, luminescence, HEK293, GRIP1 co-expression, lit1-tk-luc | Nuclear hormone receptor DAF-12 (Strongyloides stercoralis) | HEK293 ssDAF-12/GRIP1 lit1-tk-luc reporter; % of 3 µM dafachronic acid response | activation, % at 6.8 µM | actives 1% (n = 370,000);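 active = activation above the mean over all tested compounds plus 3 SD, cut at about 0.9% in these data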;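 also: 0% = DMSO-only wells and 100% = 3 µM delta7-dafachronic acid wells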
# SMARCA2 act: SMARCA2 (BRM) function activators, primary screen, cell-based, luminescence, high throughput; MG213 cells, MMTV-luciferase reporter, dexamethasone, overnight; activation, % at 9.1 µM; actives 1% (n = 370,000); AID 652017, 2013; in the data active = activation above about 7.8%;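 also: 0% = vehicle wells and 100% = reference activator wells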
# hgDAF-12 ag: H. glycines DAF-12 receptor agonists, primary screen, cell-based, luminescence, HEK293, GAL4 fusion, UAS-luciferase; Nuclear hormone receptor DAF-12 (Heterodera glycines), GAL4 fusion; HEK293 GAL4-hgDAF12 UAS-luciferase reporter, agonist luminescence; normalized to butyrate control; activation, % at 6.8 µM; actives 1.8% (n = 370,000); AID 687014, 2013;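 active = activation above a cutoff set at the mean of all screened compounds plus 3 SD, cut at about 10% in these data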;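 also: 0% = DMSO wells and 100% = sodium butyrate wells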
# DAX1 inh-1: DAX1 (NR0B1) inhibitors on StAR promoter, primary screen, cell-based, luminescence, SF-1 (NR5A1), full-length DAX-1; actives 1.1% (n = 370,000); HEK293T StAR-luciferase reporter, SF-1/DAX-1 repression relief; inhibition, % at 6.8 µM;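 active = inhibition above the mean over all tested compounds plus 3 SD, cut at about 3.6% in these data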;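 also: 0% = DAX-1 cells with DMSO and 100% = cells lacking DAX-1 with DMSO; higher inhibition means more luminescence from relief of DAX-1 repression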
# DAX1 inh-2: DAX1 (NR0B1) inhibitors, primary screen, cell-based, HEK293, Gal4-DAX1, luciferase luminescence; actives 0.99% (n = 340,000); AID 504766, 2011; Nuclear receptor subfamily 0 group B member 1 (Homo sapiens), P51843; inhibition, % at 6.75 µM; HEK293 Gal4-DAX1 luciferase reporter;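 active = inhibition above the mean over all tested compounds plus 3 SD, cut at about 4.2% in these data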;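 also: 0% = DAX1-transfected cells with DMSO and 100% = empty-vector control cells with DMSO; inhibition shows as a rise in luminescence from relieved DAX1 repression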
# hcDAF-12 act: H. contortus DAF-12 nuclear receptor activators, primary screen, cell-based, luminescence, HEK293, lit1-tk-luc reporter; HEK293 hcDAF-12 lit1-tk-luc reporter; 0% DMSO, 100% Δ7-dafachronic acid; activation, % at 6.8 µM; actives 1.4% (n = 370,000); AID 652067, 2013;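 active = activation above the mean of all tested compounds plus 3 SD, cut at about 5.5% in these data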;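 also: 100% = response to 3 µM Δ7-dafachronic acid high control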
# LXRb hcDAF ctr: LXR agonists, Gal4 luciferase reporter, confirmation, counter-screen for hcDAF-12 agonist project, cell-based, luminescence, HEK293, H. contortus campaign | shares compounds with hcDAF-12 act | HEK293 Gal4-LXR tk-luc reporter, 24 h; normalized: DMSO 0%, positive control 100% | activation, % at 6.8 µM | 3,400 tested, under 10 active | AID 743027, 2013;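 active = mean percent activation of the reporter above a cutoff set as the average over tested compounds plus their standard deviation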
# Target sequence (P55055 whole entry, looked up, the tested form may be a part): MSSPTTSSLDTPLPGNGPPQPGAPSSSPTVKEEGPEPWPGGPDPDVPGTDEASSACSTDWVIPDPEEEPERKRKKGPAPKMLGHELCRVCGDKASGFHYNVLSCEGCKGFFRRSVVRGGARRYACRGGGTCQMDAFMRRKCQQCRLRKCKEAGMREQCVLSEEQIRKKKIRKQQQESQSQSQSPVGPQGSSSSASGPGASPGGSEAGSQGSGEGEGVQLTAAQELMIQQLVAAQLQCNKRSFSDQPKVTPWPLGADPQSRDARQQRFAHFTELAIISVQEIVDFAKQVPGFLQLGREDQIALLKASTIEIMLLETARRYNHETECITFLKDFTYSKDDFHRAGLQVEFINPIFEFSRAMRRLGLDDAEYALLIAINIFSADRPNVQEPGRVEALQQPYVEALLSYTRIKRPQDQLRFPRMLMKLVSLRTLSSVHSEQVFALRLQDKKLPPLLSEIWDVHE
# hcDAF12 conf: H. contortus DAF-12 receptor agonists, confirmation, cell-based, luminescence, HEK293, lit1-tk-luc, triplicate; shares compounds with hcDAF-12 act; HEK293 hcDAF-12 lit1-tk-luc reporter; % of Δ7-dafachronic acid response; activation, % at 6.8 µM; actives 61% (n = 3,400); AID 743032, 2013;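 active = mean activation across triplicate tests above the threshold derived from the earlier primary screen, cut at about 5.5% in these data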;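 also: 0% = DMSO only wells and 100% = 3 µM Δ7-dafachronic acid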
# * = called active by the depositor; . = no result shown.
SMILES,ssDAF-12 act,SMARCA2 act,hgDAF-12 ag,DAX1 inh-1,DAX1 inh-2,hcDAF-12 act,LXRb hcDAF ctr,hcDAF12 conf
OCC1SC(O)C(O)C(O)C1O (configuration not stated),-1,2,3,0,.,0,.,.
CCN(CC)C(=O)CC[C@@H]1CC[C@]2(CCCN(Cc3cccc4ccccc34)C2)O1,-2,-2,1,-1,.,-3,.,.
O=C(CSC(=S)N1CCCCC1)c1ccccc1,-1,5,9,2,-1,3,.,.
CCNC(=O)COc1ccc(Br)cc1Cl,-1,2,4,0,-1,0,.,.
O=C(NCc1ccccc1)OCCCN1C(=O)CCC12CCCCC2,-2,0,-2,0,.,1,.,.
Cc1cc(C)c(C#N)c(SCc2ccccc2[N+](=O)[O-])n1,-1,-6,0,-1,-1,1,.,.
CC(C)(C)C(=O)CN1C(=O)NC2(CCOc3ccccc32)C1=O (configuration not stated),0,-4,5,3.7*,1,8.0*,0,4
Fc1cccc(Cc2c(-c3cccc(Br)c3)nc3c(Cl)cc(C(F)(F)F)cn23)c1,0,0,1,0,.,6.6*,0,1
CC1(C)Oc2ccc(NC(=O)C3COc4ccccc4O3)cc2O1 (configuration not stated),1.9*,2,12*,4.4*,0,8.9*,1,7.6*
Fc1cccc(Cn2ccc3ccc(-c4ccc5ccn(Cc6cccc(F)c6)c5c4)cc32)c1,0,-1,2,0,.,-3,.,.
Clc1ccc(-c2nc3c4ccccc4ccn3c2CC2CCCCC2)cc1,1.6*,1,6,1,.,6.7*,0,6.7*
COc1ccccc1-c1ccc([C@@H]2C[C@H]3[C@H](CON3C)CN2CC2CCCCC2)cc1,0,-5,6,0,.,2,.,.
CCN1CCN(/C=N/c2nc(C)cs2)CC1,0,-1,8,2,0,6.8*,0,2
COc1n[nH]c(C(=O)Nc2nc3ccccc3s2)c1[N+](=O)[O-],0,2,10,2,3,8.0*,0,6.1*
CCOc1ccc(NC(=S)NNc2ccnc3cc(Cl)ccc23)cc1,-2,5,0,1,1,7.9*,-1,-2
Cc1nc2c(-c3ccccc3)cnn2c(N2CCOCC2)c1C,0,4,13*,3,3,12*,1,9.0*
O=S(=O)(Nc1c(O)ccc2ccccc12)c1ccc(F)cc1,1.1*,5,1,1,3,8.1*,0,8.6*
COc1ccc(C(C(=O)N(C)C2CCCC2)N(Cc2ccc(F)cc2)C(=O)c2csc3ccc(Cl)cc23)cc1OC (configuration not stated),-2,-6,-1,-1,.,-4,.,.
CCCCc1c(-c2ccccc2OC)ncn1Cc1ccc(Cl)cc1Cl,-1,-7,-2,3,.,1,.,.
CC(=O)N1N=C(c2ccccc2O)OC1(C)CC(=O)Nc1ccccc1 (configuration not stated),0,-1,-1,0,4,6.8*,0,4
C#Cc1ccc2c(c1)COc1c3ccccc3nn1-2,1.8*,4,12*,3,2,11*,2,8.3*
COCCN1CC(=O)N2C(c3cccc(C)c3)c3[nH]c4ccccc4c3C[C@H]2C1=O (some centres not stated),1,-1,-1,0,0,9.6*,0,3
O=C(Nc1ccc2c(c1)OCO2)c1ccc(Br)o1,0,6,13*,3,1,9.0*,0,5
NC(=O)c1ccccc1N/C=C/C(=O)c1cccs1,1,-1,10,3,2,8.3*,2,5.6*
O=C(NCCc1ccc(F)cc1)Nc1ccc2c(c1)OCO2,0,3,9,2,3,2,.,.
SMILES,ssDAF-12 act,SMARCA2 act,hgDAF-12 ag,DAX1 inh-1,DAX1 inh-2,hcDAF-12 act,LXRb hcDAF ctr,hcDAF12 conf
NNc1nc(-c2ccccc2Cl)nc2sc3c(c12)CCCC3,1,3,9,2,2,8.3*,1,7.7*
O=C(CN1C(=O)S/C(=C\c2ccccc2)C1=O)NCCCn1ccnc1,-1,-2,3,0,0,1,.,.
C#CCNC(=O)C[C@H]1C[C@@]2(C(=O)OC)C(=C[C@H](C3CCCC3)O[C@@H]2C)N(CCc2ccc(OC)c(OC)c2)C1=O,-2,-2,1,0,.,-1,.,.
Nc1cc2c(cc1N)-c1ccccc1C2,0,6,8,3.8*,3,6.7*,0,4
Cc1occc1C(=O)N/N=C/c1ccc(Br)s1,0,7,8,2,2,1,.,.
COc1cccc(-c2nnc(Nc3nc4c(F)cccc4s3)o2)c1,0,3,9,3,0,8.3*,0,6.8*
COc1ccc(/C=C(\C#N)C(=O)Nc2cc(S(=O)(=O)N3CCOCC3)ccc2N2CCCC2)cc1,-2,0,1,0,-1,-2,.,.
COC(=O)C[C@@H]1CC[C@H]2[C@@H](COc3ccc(NC(=O)Nc4cccc(F)c4)cc3C(=O)N2C)O1,-1,-2,1,-1,.,2,.,.
O=C(N/N=C\c1cn(-c2ccccc2)nc1-c1ccccc1)c1ccc(Br)o1,0,3,5,-1,-1,9.4*,0,4
C[C@H]1CN([C@@H](C)CO)C(=O)CCCn2cc(nn2)CO[C@@H]1CN(C)C(=O)c1ccc2ccn(C)c2c1,-1,4,-3,0,.,0,.,.
Brc1cccc(-c2nnc(-c3ccccc3)o2)c1,1.6*,-1,10*,3.9*,4,11*,2,11*
Cc1noc(C(=O)Nc2ccc(F)c(Cl)c2)c1Cl,0,4,7,1,1,1,.,.

# Screening data from PubChem.
